# Reference: PubChem BioAssay (NCI)
# The panel holds about 83,000 compounds, 20% with a hit somewhere; the sample as a whole holds those more often.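 Single-dose data. Exposure time 48 hours. Values below 10 considered active.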 Values without a mark were called inactive. Activity calls are given as the source filed them.
# Key:
# Assay in all cases: NCI-60 one-dose screen, 48 h (100 = growth as untreated, 0 = no growth, -100 = all killed)
# Settings in all cases: 10 µM unless noted
# NCI-H23 lung = system: NCI-H23 lung
# NCI-H226 lung = system: NCI-H226 lung
# NCI-H322M lung = system: NCI-H322M lung
# HOP-62 NSCLC = system: HOP-62 NSCLC
# NCI-H460 lung = system: NCI-H460 lung
# HOP-92 NSCLC = system: HOP-92 NSCLC
# NCI-H522 lung = system: NCI-H522 lung
# A549/ATCC NSCLC = system: A549/ATCC NSCLC
# 786-0 renal = system: 786-0 renal
# COLO 205 colon = system: COLO 205 colon
# DU-145 prostate = system: DU-145 prostate
# K-562 leukemia = system: K-562 leukemia
# MALME-3M melanoma = system: MALME-3M melanoma
# MDA-MB-231 breast = system: MDA-MB-231 breast
# RXF 393 renal = system: RXF 393 renal
# SF-268 CNS = system: SF-268 CNS
# SF-295 CNS = system: SF-295 CNS
# SF-539 CNS = system: SF-539 CNS
# UACC-257 melanoma = system: UACC-257 melanoma
# M14 melanoma = system: M14 melanoma
Compound,growth (NCI-H23 lung),growth (NCI-H226 lung),growth (NCI-H322M lung),growth (HOP-62 NSCLC),growth (NCI-H460 lung),growth (HOP-92 NSCLC),growth (NCI-H522 lung),growth (A549/ATCC NSCLC),growth (786-0 renal),growth (COLO 205 colon),growth (DU-145 prostate),growth (K-562 leukemia),growth (MALME-3M melanoma),growth (MDA-MB-231 breast),growth (RXF 393 renal),growth (SF-268 CNS),growth (SF-295 CNS),growth (SF-539 CNS),growth (UACC-257 melanoma),growth (M14 melanoma)
CCN(CC)CCOc1ccc(Nc2ncc3cc(-c4c(Cl)cccc4Cl)c(=O)n(CCOC)c3n2)cc1,-9.78% (active),28%,17.5%,6.51% (active),3.65% (active),-18.7% (active),-28.5% (active),0.456% (active),5.35% (active),-40% (active),-13.8% (active),5.78% (active),10.6%,-73.2% (active),-64.4% (active),-9.68% (active),25.7%,-75.7% (active),12.9%,-6.68% (active)
COc1ccc(/C=C(\C(=O)NCc2cccnc2)S(=O)(=O)c2ccccc2)cc1OC,37.1%,74.6%,41.3%,50.7%,14.7%,43.5%,-4.24% (active),45.7%,20.8%,30.2%,5.77% (active),8.68% (active),48%,22.8%,15.5%,29.1%,57.8%,15.3%,44.7%,28.8%
Cc1ccc(-c2nc(SCC(=O)N3CCN(c4cc5c(cc4F)c(=O)c(C(=O)O)cn5C4CC4)CC3)nc(Cl)c2C#N)cc1,100%,104%,101%,90.4%,103%,112%,93.8%,107%,97.8%,108%,106%,98.2%,106%,99.7%,106%,93.5%,97.4%,100%,99.3%,99%
c1ccc(-c2ccc3c(c2)C2(CCNCC2)CN3)cc1,86.3%,95.9%,102%,95.2%,95.8%,86.1%,88.3%,112%,95.1%,103%,99%,90%,94.1%,85.1%,112%,87.4%,98.6%,97.8%,119%,92.3%
O=C(Cn1nc(-c2cccc3ccccc23)ccc1=O)NCc1cccc(Cl)c1,45.2% [50 µM],38.2% [50 µM],70.4% [50 µM],72.2% [50 µM],32.2% [50 µM],26.3% [50 µM],17.1% [50 µM],28.5% [50 µM],37.7% [50 µM],37.3% [50 µM],55.7% [50 µM],20.4% [50 µM],70.5% [50 µM],55% [50 µM],37.7% [50 µM],52.9% [50 µM],18.7% [50 µM],58.3% [50 µM],44.2% [50 µM],34% [50 µM]
Clc1ccc(Nc2nnc(CNc3ccccc3)c3ccccc23)cc1,9.95% (active),25%,30.4%,27.4%,17.7%,-19.3% (active),-5.92% (active),20.3%,21.4%,11.9%,19%,5.39% (active),-13.8% (active),19.9%,25.7%,20.9%,14.3%,34%,-6.49% (active),5.8% (active)
O=c1oc2c(cc1-c1ccccc1)c(=O)[nH]c1ccccc12,95.8%,102%,104%,106%,105%,103%,94.2%,97.7%,85.9%,107%,105%,89.2%,95.7%,96.8%,102%,100%,94.6%,106%,100%,99.7%
COC12C=C/C(=C(/C(=O)OCc3cncnc3)C(=O)CCCCCCCCC3(OC)C=C/C(=C(/C(=O)OCc4cncnc4)C(=O)CCCCCCCC1)O3)O2,-49.9% (active),-78% (active),-66% (active),9.7% (active),-20.5% (active),-59.7% (active),-33.8% (active),-7.89% (active),-70.7% (active),-30.5% (active),-42.7% (active),-16.8% (active),-70.8% (active),5.88% (active),-74.2% (active),-10.6% (active),-13.8% (active),-27% (active),-12.7% (active),-12.3% (active)
Cc1ccc(S(=O)(=O)OC[C@]23CCC(C)(C)C[C@H]2C2=CC[C@@H]4[C@@]5(C)CCCNC(C)(C)[C@@H]5CC[C@@]4(C)[C@]2(C)CC3)cc1,73.7%,81.8%,79.7%,78.1%,-60.2% (active),41.8%,62%,34.6%,34.7%,-66.5% (active),37.9%,-20% (active),95.8%,45.6%,67.9%,69.6%,104%,74.8%,97.4%,80.7%
O=C1C=C(SCCO)C(=O)c2ccccc21,-39% (active),95.6%,69.6%,-46.9% (active),9.52% (active),94.3%,21.6%,68.1%,70.3%,76.3%,-96.7% (active),-38.4% (active),-68.1% (active),40.2%,42.4%,27.2%,-77.4% (active),-77.1% (active),66.7%,-86.5% (active)
CS(=O)(=O)Nc1cc(-c2ccc3ncnc(Nc4ccc5c(cnn5Cc5ccccc5F)c4)c3c2)cnc1Cl,41.8%,66.7%,62%,40.3%,59.4%,-21.4% (active),34.3%,71.3%,53.1%,59.4%,51.9%,57.3%,-7.51% (active),36.1%,20.2%,24.3%,60.9%,34.5%,52.9%,39.1%
c1csc(-c2cn3nc(-c4c[nH]c5ccccc45)sc3n2)c1,36.9%,72.4%,25%,27%,11.2%,38.3%,-6.13% (active),35%,42.2%,5.46% (active),13.4%,15.6%,23.7%,22.9%,34.4%,46.1%,14.4%,-12.8% (active),60.1%,8.8% (active)
O=S(=O)(Nc1cc(F)cc(F)c1)c1ccc(-c2cnc(C3CC3)o2)cc1,63.7%,48.2%,63.2%,40.9%,25.3%,42.5%,7.85% (active),46.7%,35.5%,40.1%,70.4%,9.67% (active),50.1%,58.2%,46.6%,56.7%,20.9%,29.2%,62.7%,16.5%
CC(C)c1ccc2c(c1)CC[C@H]1[C@](C)(C(=O)OCC#CCN3CCCC3)CCC[C@]21C,61.3%,81.8%,93.8%,94.1%,96.9%,65.2%,85.8%,75%,84.1%,44.7%,89.3%,39.8%,70.8%,100%,74%,89.1%,97.5%,77.8%,82.4%,82.4%
COC(=O)c1c2c(c(C)[n+]([O-])c1C)C(=O)C(NCc1ccccc1)=CC2=O,9.17% (active),73.3%,7.15% (active),67.1%,11%,71.1%,28.8%,13.7%,60%,-9.35% (active),42.4%,24.4%,-77.8% (active),10.6%,3% (active),28.3%,43.5%,8.86% (active),-22% (active),9.18% (active)
